In PubChem BioAssay AID686978 (National Center for Advancing Translational Sciences (NCATS), 2013):
The campaign covered roughly 420,000 compounds. About 64,000 (15%) were called active. Another 27% or so got no clear call; they are omitted. Calls come from the whole dose curve; as a rule, active = well fitted inhibition curve with a large enough effect; inconclusive = small, poorly fitted or top-dose-only effect; inactive = flat fitted curve, though single readings scatter. Only a sample is shown. A call without a number means that no potency is given here.
Potency is the fitted concentration of half-maximal effect.

Assay: qHTS for Inhibitors of human tyrosyl-DNA phosphodiesterase 1 (TDP1): qHTS in cells in absence of CPT; note: nearly all actives have a fitted effect of over 55% in size
Settings: DT40 Tdp1-/- hTDP1 cells, no CPT, ATP luminescence, 48 h; activity change, negative = growth inhibition: at 46.2 µM (top of the series)
How it was run: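 Readout: luminescence from CellTiter-Glo after 30 min in the dark at RT. Cells: DT40 Tdp1-/- with stable hTDP1, 400/well. Exposure: compounds alone, ≥48 hr, 37 °C.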
With CCOC(=O)c1c(NC(=O)/C(C#N)=C/c2ccccc2)sc2c1CCC2 the Potency was “inactive”. In the case of CC1(C(=O)NCc2ccc3c(c2)OCO3)CCN1CCc1ccccc1 (centres undefined), the Potency is reported as “inactive”. For Cc1cc(Nc2ccc(C(=O)N3CCCCC3)cc2)c2cccc(C)c2n1, the Potency was “inactive”. With Oc1ccc(-n2nnnc2SCc2c(F)cccc2Cl)cc1 the Potency was “inactive”. With CCOC(=O)c1cc2n(c1C)-c1ccccc1C2=O the Potency was “inactive”. With Cc1ccc(S(=O)(=O)N2CCN(C(=O)COC(=O)/C=C/c3cccc(Cl)c3)CC2)c(C)c1 the Potency was 23.1 µM (active). For CCOc1ccccc1NC(=S)N1CCN(c2cccc(C)c2C)CC1, the Potency was 8.2 µM (active). With O=C(N/N=C/c1ccc([N+](=O)[O-])o1)c1cccc(S(=O)(=O)N2CCOCC2)c1 the Potency was 18.4 µM (active). With Cc1ccc(S(=O)(=O)c2ccc(Cl)cc2)cc1S(=O)(=O)NC(C(=O)O)C(C)C (centres undefined) the Potency was “inactive”. With Cc1cc2cc(CNC(=O)c3ccc(S(=O)(=O)N4CCOCC4)cc3)ccc2[nH]1 the Potency was “inactive”. For Cc1cccc(C)c1OC(=O)CSc1nnc(-c2ccccc2)o1, the Potency was “inactive”. For CC(=O)c1cccc(NC(=O)N2CCCC2C(=O)NCCc2ccccc2)c1 (centres undefined), the Potency was “inactive”. With O=C(Cn1nnc(N2CCCCC2)n1)c1ccc(Cl)c(Cl)c1 the Potency was “inactive”. In the case of CCNC(=O)c1cccc(NC(=O)C2CC(=O)N(CCc3ccccc3)C2)c1 (centres undefined), the Potency is reported as “inactive”. For O=C(COc1ccc(Cl)cc1)N(Cc1ccco1)Cc1ccco1, the Potency was 20.6 µM (active). In the case of Cc1ccnc2nc(C(=O)Nc3nnc(-c4ccccc4)o3)nn12, the Potency is reported as “inactive”. In the case of Cc1ccc(C(CNC(=O)Nc2ccccc2)N2CCN(C)CC2)cc1 (centres undefined), the Potency is reported as “inactive”. For CC1CCN(S(=O)(=O)c2nnc(NC(=O)COc3ccccc3F)s2)CC1, the Potency was “inactive”. In the case of Cc1nc2cc(S(=O)(=O)C(F)(F)F)ccc2s1, the Potency is reported as “inactive”. In the case of CO[C@H]1[C@@H]2C=CO[C@@H](O[C@H]3O[C@@H](CO)[C@H](O)[C@@H](O)[C@@H]3O)[C@@H]2[C@@]2(CO)O[C@@H]12, the Potency is reported as “inactive”. In the case of Cc1cccc(OCC(=O)N(Cc2ccc(C(C)C)cc2)Cc2ccco2)c1C, the Potency is reported as 20.6 µM (active). With O=C(CNC(=O)c1cccnc1)N/N=C/c1cccnc1 the Potency was “inactive”. With COc1ccc(NC(=S)NC2CCS(=O)(=O)C2)cc1 (centres undefined) the Potency was “inactive”. In the case of COc1cccc(N2C(=O)CC(N3CCc4ccccc4C3)C2=O)c1 (centres undefined), the Potency is reported as “inactive”. In the case of CC(C)Cn1c(=O)c2ccccc2n2c(CCC(=O)N3CCN(c4cccc(Cl)c4)CC3)nnc12, the Potency is reported as 7.31 µM (active). With COc1cccc(C(=O)Nc2ccc3nc4n(c(=O)c3c2)CCCCC4)c1 the Potency was 20.6 µM (active). For COc1ccccc1C(=O)Nc1ccc(Nc2ccccc2)cc1, the Potency was “inactive”. For O=C(Cn1c(=O)n(Cc2ccco2)c(=O)c2ccccc21)NCC1CCCO1 (centres undefined), the Potency was “inactive”. With COc1ccc(CNC(=O)C(NS(=O)(=O)c2cccc3nsnc23)C(C)C)cc1 (centres undefined) the Potency was “inactive”. In the case of CC(=O)N(CN1C(=O)C2C3C=CC(C3)C2C1=O)c1cccc(Cl)c1 (centres undefined), the Potency is reported as “inactive”. With Cc1c(NC(=S)NC(=O)CCc2ccccc2)c(=O)n(-c2ccccc2)n1C the Potency was “inactive”. In the case of O=C(CN1C(=O)CSC1=O)N1CCCC(Nc2ccc(F)cc2)C1 (centres undefined), the Potency is reported as “inactive”. With COc1ccc(OC)c(Nc2nc(-c3ccc(O)c(O)c3)cs2)c1 the Potency was 1.16 µM (active). For O=C(OCC(=O)N1CCN(C(=O)c2ccco2)CC1)c1cccc(O)c1, the Potency was “inactive”. For COc1ccc(Nc2nc(=O)[nH]nc2C)cc1, the Potency was “inactive”. In the case of Cc1ccccc1CN1CCN(CC(=O)NCc2ccccn2)C1=O, the Potency is reported as “inactive”. In the case of CCC(=O)Nc1cccc(NC(=O)CSc2nnc(-c3ccc(NS(C)(=O)=O)cc3)n2C)c1, the Potency is reported as “inactive”. With Cc1ccc(OCC(=O)NCCCNC(=O)c2cccnc2)cc1C the Potency was “inactive”. In the case of O=C(CN1CCN(c2ncc(C(F)(F)F)cc2Cl)CC1)Nc1ccc2c(c1)OCO2, the Potency is reported as “inactive”. For COC(=O)[C@@H](Cc1ccccc1)NC(=O)NCCc1ccccc1, the Potency was “inactive”. With O=C(N/C(=C\c1ccc(O)cc1)C(=O)N1CCCCC1)c1ccccc1 the Potency was “inactive”. In the case of CC(=O)Nc1ccc(S(=O)(=O)NC2(C(F)(F)F)C(=O)Nc3c2c(=O)[nH]c(=O)n3Cc2ccccc2)cc1 (centres undefined), the Potency is reported as “inactive”. For Cc1cccc(NC(=O)c2cc(S(=O)(=O)N3CCC4(CC3)OCCO4)ccc2F)c1, the Potency was “inactive”. With O=C(NCc1ccccc1Cl)C1CCN(S(=O)(=O)N2CCOCC2)CC1 the Potency was “inactive”. In the case of O=C(N/N=C/c1ccc(Cl)c(Cl)c1)c1ccc2nc[nH]c2c1, the Potency is reported as 23.1 µM (active). With N=c1n(Cc2ccc(Cl)cc2)c2ccccc2n1CC(O)c1ccco1 (centres undefined) the Potency was 5.8 µM (active). With O=C1/C(=C/c2ccc3c(c2)OCO3)Oc2cc(OCC(=O)N3CC(O)C[C@H]3C(=O)O)ccc21 (some centres undefined) the Potency was “inactive”. With CNc1nc(-c2ccccc2OC)nc2ccccc12 the Potency was 7.31 µM (active). For CCOc1ccc(N(C(=O)c2snc(C(N)=O)c2N)C(C(=O)NCC2CCCO2)c2c[nH]c3ccccc23)cc1 (centres undefined), the Potency was 3.66 µM (active). With Cc1cc(=O)n2nc(N3CCCC(C(=O)N4CCN(C)CC4)C3)sc2n1 (centres undefined) the Potency was “inactive”. In the case of Cc1ccc(CNC(=O)CCC(=O)N2CC(C)Sc3ccccc32)cc1 (centres undefined), the Potency is reported as “inactive”. In the case of Cc1ccc(S(=O)(=O)N2CCCC2C(=O)OCc2nc3sc(C)c(C)c3c(=O)[nH]2)cc1 (centres undefined), the Potency is reported as “inactive”. For O=C1OC(Cc2ccccc2)C(c2ccccc2)C1=O (centres undefined), the Potency was “inactive”. With COc1cc(OC)c(NC(=O)C2CCCN2C(=O)OCc2ccccc2)cc1Cl (centres undefined) the Potency was “inactive”. In the case of O=C(NCCCN1CCCC1=O)C(=O)NCC1OCCN1S(=O)(=O)c1ccc(Br)cc1 (centres undefined), the Potency is reported as 0.411 µM (active). With O=C(CSc1ccc([N+](=O)[O-])cn1)Nc1ccc(N2CCOCC2)cc1 the Potency was “inactive”. In the case of COc1ccc(NC(=S)Nc2ccccc2Cl)cn1, the Potency is reported as “inactive”. In the case of CC(C)(C)c1ccc(C(=O)NCC(=O)OCN2C(=O)c3ccccc3C2=O)cc1, the Potency is reported as “inactive”. With Cc1cccc2c(=O)n3c(nc12)CCCCC3 the Potency was “inactive”. With NC(=O)c1ccc(NC(=O)COC(=O)C(Cc2ccccc2)NC(=O)c2ccccc2)cc1 (centres undefined) the Potency was “inactive”. For CCCCN(C)CCCNC(=O)CN1N=C(c2ccc(OC)cc2)CCC1=O, the Potency was “inactive”. In the case of CCOc1ccc(C2/C(=C(/O)c3ccc4c(c3)CC(C)O4)C(=O)C(=O)N2CCCn2ccnc2)cc1 (centres undefined), the Potency is reported as “inactive”. In the case of CN=C(NC#N)NCCSCc1nc[nH]c1C, the Potency is reported as “inactive”. With O=C(Nc1ccc(F)c([N+](=O)[O-])c1)C1CCCO1 (centres undefined) the Potency was “inactive”. For CC(=O)Nc1ccc(N2C(=O)C3C4C=CC(CC4)C3C2=O)cc1 (centres undefined), the Potency was “inactive”. With N=C1C(c2nc3ccccc3s2)=C(O)CN1NC(=O)c1ccc([N+](=O)[O-])cc1 the Potency was 23.1 µM (active). In the case of COc1ccccc1OCCC(=O)OCC(=O)NC(=O)NC(C)(C)C, the Potency is reported as “inactive”. For CC1CCCCN1CCCNC(=O)Cn1ncc2c([nH]c3ccccc32)c1=O (centres undefined), the Potency was “inactive”. For COCCCNC(NC(=O)c1ccc(C)cc1)C(Cl)(Cl)Cl (centres undefined), the Potency was 14.6 µM (active). For COc1ccc(CC(=O)n2nc(-c3cccnc3)nc2N)cc1, the Potency was “inactive”. With COC(=O)c1ccc(NC(=O)CSc2nncn2-c2cccnc2)cc1 the Potency was “inactive”. With COc1ccc(S(=O)(=O)N(C)CC(=O)N2CCCC2)cc1 the Potency was “inactive”. For CC(N)=NCc1cccc(CN)c1, the Potency was “inactive”. For COc1cc(NC(=O)COC(=O)CSc2ccc3ccccc3c2)c(C)cc1[N+](=O)[O-], the Potency was “inactive”. For CCN(CC)c1ccc2c(Nc3ccccc3)c(C=O)c(=O)oc2c1, the Potency was “inactive”. For CCNC(=O)Cn1nc(C)n2c(cc3c(OC)cccc32)c1=O, the Potency was “inactive”. With CC(C)Oc1ccc(C(=O)NC(C)(C)CO)cc1 the Potency was “inactive”. In the case of CCN1C(=O)C(CC(=O)Nc2cc(C)ccc2C)SC1=Nc1ccc(S(N)(=O)=O)cc1 (centres undefined), the Potency is reported as “inactive”. With COc1cccc(C(=O)Nc2ccc3oc(-c4ccc5ccccc5c4)nc3c2)c1 the Potency was 10.3 µM (active). With Cc1nnc(SCCCCSc2nnc(C)c(=O)[nH]2)[nH]c1=O the Potency was “inactive”. For CC(C)(O)C#Cc1ccc(C(=O)N2CCC(C(N)=O)(N3CCCCC3)CC2)cc1, the Potency was “inactive”. With O=C(NCc1ccccn1)Nc1ccc(Cl)cc1 the Potency was “inactive”. In the case of CCOc1ccc(S(=O)(=O)N(CC(=O)NCCSCc2ccc(C)cc2)c2ccccc2)cc1, the Potency is reported as “inactive”. With C=C(C)CNc1cc(S(=O)(=O)N2CCOCC2)ccc1Oc1ccccc1 the Potency was 20.6 µM (active). With Cc1ccc(CN2C(=O)N/C(=C/c3cc(C)n(-c4ccccn4)c3C)C2=O)cc1 the Potency was 23.1 µM (active). With CCOC(=O)CCCN1CC(O)=C(c2nc3ccccc3s2)C1=N the Potency was “inactive”. In the case of COc1ccc(C(C)(O)c2nc(-c3cc(F)cc(F)c3)cs2)cc1 (centres undefined), the Potency is reported as 16.4 µM (active). In the case of CNC(=S)NNC(=O)c1sccc1OCc1ccccc1, the Potency is reported as “inactive”. With OC(c1nc2ccccc2[nH]1)C(O)C(O)C(O)c1nc2ccccc2[nH]1 (centres undefined) the Potency was “inactive”. In the case of CCCCc1nn2c(=O)cc(COC(=O)c3ccccc3NC(=O)C(C)(C)C)nc2s1, the Potency is reported as “inactive”. For OC[C@@H]1O[C@H](n2cnc3c(SCc4ccccc4)ncnc32)[C@H](O)[C@H]1O, the Potency was 11.2 µM (active). In the case of CC(=O)Nc1ccc(SCC(=O)NC(=O)c2ccc(Cl)cc2)cc1, the Potency is reported as “inactive”. For COc1cc(OC)cc(-c2c(-c3cccs3)c3cc(-c4ccc(OC)cc4F)ccc3n2C)c1, the Potency was 14.6 µM (active). In the case of Nc1nnc(SCC(=O)NCC(=O)Nc2ccc(F)c(F)c2F)s1, the Potency is reported as “inactive”. In the case of CCOc1ccccc1CNC(=O)c1ccc2c(c1)nc1n2CCC(C)C1 (centres undefined), the Potency is reported as “inactive”. With Cc1ccsc1C(=O)OCC(=O)NCCc1ccccc1 the Potency was “inactive”. With Cc1cccc(CC2(O)C(=O)Nc3ccccc32)n1 (centres undefined) the Potency was “inactive”. With CCn1c(SCC(=O)NC2CC2)nnc1-c1ccncc1 the Potency was “inactive”. With Cn1c(=O)oc2cc(S(=O)(=O)CCC(=O)NCCc3ccc(Cl)cc3)ccc21 the Potency was “inactive”. For COc1ccc(N2CCN(Cc3nc4c(c(=O)[nH]c(=O)n4C)n3Cc3ccc(Cl)cc3)CC2)cc1, the Potency was “inactive”. For CNS(=O)(=O)c1ccc2c(c1)[nH]c(=S)n2C, the Potency was “inactive”. With O=C(NCC1Cc2cc(F)cc(-c3cnccn3)c2O1)C1COc2ccccc2O1 (centres undefined) the Potency was “inactive”. With CCOC(=O)C1CCN(C(=O)COC(=O)C2CCN(S(=O)(=O)c3ccc4c(c3)OCCO4)CC2)CC1 the Potency was “inactive”. With Cc1ccc(OCC(=O)Nc2nnc(-c3ccco3)s2)cc1 the Potency was “inactive”. In the case of Cc1cccc(S(=O)(=O)N(C)C[C@@H]2OCc3cnnn3CCCC(=O)N([C@H](C)CO)C[C@@H]2C)c1, the Potency is reported as “inactive”. In the case of CC(Oc1ccccc1)C(=O)Nc1c2c(nn1-c1ccccc1)CS(=O)C2 (centres undefined), the Potency is reported as “inactive”. With CN(C(=O)c1cccc(NC(=O)C2CCN(C(=O)OC(C)(C)C)CC2)c1)C1CCC1 the Potency was “inactive”. With CCOc1ccccc1C1C(C(=O)OC)=CN(C)C=C1C(=O)OC the Potency was “inactive”. In the case of CCc1[nH]nc(C(=O)N2CCCC(CNS(=O)(=O)c3cccs3)C2)c1C (centres undefined), the Potency is reported as “inactive”.
